In PubChem BioAssay (EPA / NIEHS):
Active and inactive are the calls of the source. The calls were made as follows: active = hit-call score of the fitted dose curve at least 0.9, where 1 is the maximum; inactive = score below 0.9.

Columns and labels:
[1] = read-out: Human Leukocyte Antigen - DR isotype (HLADR), HLA-DRA (gene 3122); test: BSK_BE3C_HLADR: BioMAP Diversity Plus: BE3C Assay for Human Leukocyte Antigen - DR isotype (HLADR) Biomarker Activity (AID 2283032); conditions: primary human bronchial epithelial cells; actives raise or lower the signal
Outline: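 Human primary bronchial epithelial cells in the BE3C system were exposed to chemicals for 24 h, after which HLA-DR levels were quantified by ELISA. Activity was fitted bidirectionally, gain or loss of signal, against DMSO as negative control and baseline.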

[2] = read-out: Interferon-gamma inducible Protein 10 (IP10), CXCL10 (gene 3627); test: BSK_BE3C_IP10: BioMAP Diversity Plus: BE3C Assay for Interferon-gamma inducible Protein 10 (IP10) Biomarker Activity (AID 2283034); conditions: primary human bronchial epithelial cells; actives raise or lower the signal
Outline: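 Human primary bronchial epithelial cells were exposed to chemicals for 24 hours, after which IP-10 levels were measured by ELISA. Data were fitted bidirectionally against DMSO, which served as the negative control and activity baseline.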

[3] = read-out: Monokine induced gamma interferon (MIG), CXCL9 (gene 4283); test: BSK_BE3C_MIG: BioMAP Diversity Plus: BE3C Assay for Monokine induced gamma interferon (MIG) Biomarker Activity (AID 2283035); conditions: primary human bronchial epithelial cells; actives raise or lower the signal
Outline: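 MIG level was determined by ELISA after 24 h chemical treatment of primary human bronchial epithelial cells. Values were fitted bidirectionally with DMSO as the negative control and activity baseline.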

[4] = read-out: Transforming growth factor beta 1 (TGFb1), TGFB1 (gene 7040); test: BSK_BE3C_TGFb1: BioMAP Diversity Plus: BE3C Assay for Transforming growth factor beta 1 (TGFb1) Biomarker Activity (AID 2283036); conditions: primary human bronchial epithelial cells; actives raise or lower the signal
Outline: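 Human primary bronchial epithelial cells (BE3C system) were dosed with chemical and TGF-b1 levels measured by ELISA at 24 h. Activity was fitted bidirectionally relative to DMSO negative control as baseline.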

[5] = read-out: Plasminogen activator inhibitor-1 (PAI1), SERPINE1 (gene 5054); test: BSK_BE3C_PAI1: BioMAP Diversity Plus: BE3C Assay for Plasminogen activator inhibitor-1 (PAI1) Biomarker Activity (AID 2283037); conditions: primary human bronchial epithelial cells; actives raise or lower the signal
Outline: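 Human primary bronchial epithelial cells were exposed to chemical for 24 h, then PAI-1 was quantified by ELISA. Activity was fitted bidirectionally relative to the DMSO negative control baseline.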

[6] = read-out: urokinase plasminogen activator (uPA), PLAU (gene 5328); test: BSK_BE3C_uPA: BioMAP Diversity Plus: BE3C Assay for urokinase plasminogen activator (uPA) Biomarker Activity (AID 2283038); conditions: primary human bronchial epithelial cells; actives raise or lower the signal
Outline: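 ELISA read-out of uPA in human lung primary bronchial epithelial cultures, 24 h post-dosing. Gain or loss of signal fitted bidirectionally relative to DMSO baseline; cytotoxicity checked in parallel cultures via SRB total protein stain.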

[7] = read-out: Urokinase-type plasminogen activator receptor (uPAR), PLAUR (gene 5329); test: BSK_BE3C_uPAR: BioMAP Diversity Plus: BE3C Assay for Urokinase-type plasminogen activator receptor (uPAR) Biomarker Activity (AID 2283039); conditions: primary human bronchial epithelial cells; actives raise or lower the signal
Outline: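 Primary human bronchial epithelial cells were dosed with chemical and harvested 24 h later; uPAR was quantified by ELISA. Activity was fitted bidirectionally against DMSO as negative control and baseline.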

[8] = read-out: Interleukin-6 (IL6), IL6 (gene 3569); test: BSK_CASM3C_IL6: BioMAP Diversity Plus: CASM3C Assay for Interleukin-6 (IL6) Biomarker Activity for (AID 2283040); conditions: primary human coronary artery smooth muscle cells; actives raise or lower the signal
[9] = read-out: Tissue plasminogen activator (tPA), PLAT (gene 5327); test: BSK_BE3C_tPA: BioMAP Diversity Plus: BE3C Assay for Tissue plasminogen activator (tPA) Biomarker Activity (AID 2283041); conditions: primary human bronchial epithelial cells; actives raise or lower the signal
Outline: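 Human primary bronchial epithelial cells were dosed with chemical and tPA biomarker levels measured by ELISA 24 hours later. Activity was fitted bidirectionally against DMSO as negative control and baseline.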

[10] = read-out: Interleukin-8 (IL8), CXCL8 (gene 3576); test: BSK_CASM3C_IL8: BioMAP Diversity Plus: CASM3C Assay for Interleukin-8 (IL8) Biomarker Activity (AID 2283042); conditions: primary human coronary artery smooth muscle cells; actives raise or lower the signal;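 also: IL-8 protein level quantified by ELISA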
[11] = read-out: Human Leukocyte Antigen - DR isotype (HLADR), HLA-DRA (gene 3122); test: BSK_CASM3C_HLADR: BioMAP Diversity Plus: CASM3C Assay for Human Leukocyte Antigen - DR isotype (HLADR) Biomarker Activity (AID 2283043); conditions: primary human coronary artery smooth muscle cells; actives raise or lower the signal;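 also: cell-surface HLA-DR protein level quantified by ELISA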
[12] = read-out: Macrophage colony-stimulating factor (MCSF), CSF1 (gene 1435); test: BSK_CASM3C_MCSF: BioMAP Diversity Plus: CASM3C Assay for Macrophage colony-stimulating factor (MCSF) Biomarker Activity (AID 2283044); conditions: primary human coronary artery smooth muscle cells; actives raise or lower the signal;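 also: M-CSF protein amount quantified by ELISA after 24 h exposure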
[13] = read-out: Low-density lipoprotein receptor (LDLR), LDLR (gene 3949); test: BSK_CASM3C_LDLR: BioMAP Diversity Plus: CASM3C Assay for Low-density lipoprotein receptor (LDLR) Biomarker Activity (AID 2283045); conditions: primary human coronary artery smooth muscle cells; actives raise or lower the signal;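 also: LDLR protein level on the cell surface quantified by ELISA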
[14] = read-out: Monocyte Chemoattractant Protein-1 (MCP1), CCL2 (gene 6347); test: BSK_CASM3C_MCP1: BioMAP Diversity Plus: CASM3C Assay for Monocyte Chemoattractant Protein-1 (MCP1) Biomarker Activity (AID 2283046); conditions: primary human coronary artery smooth muscle cells; actives raise or lower the signal;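 also: MCP-1 level quantified by ELISA 24 h after dosing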
[15] = BSK_CASM3C_Proliferation: Cell Proliferation Assessment in the BioMAP Diversity Plus: CASM3C Assay (AID 2283047); conditions: primary human coronary artery smooth muscle cells;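 also: sulforhodamine B total protein stain as relative cell number at 560 nm; sub-confluent cells exposed 48 h before staining; fitted both ways against DMSO so gain or loss of cell number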
[16] = read-out: Monokine induced gamma interferon (MIG), CXCL9 (gene 4283); test: BSK_CASM3C_MIG: BioMAP Diversity Plus: CASM3C Assay for Monokine induced gamma interferon (MIG) Biomarker Activity (AID 2283048); conditions: primary human coronary artery smooth muscle cells; actives raise or lower the signal;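 also: MIG protein level measured by ELISA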
[17] = read-out: serum amyloid A (SAA), SAA1 (gene 6288); test: BSK_CASM3C_SAA: BioMAP Diversity Plus: CASM3C Assay for serum amyloid A (SAA) Biomarker Activity (AID 2283049); conditions: primary human coronary artery smooth muscle cells; actives raise or lower the signal;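 also: SAA protein level quantified by ELISA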
[18] = BSK_CASM3C_SRB: Viability Assessment in the BioMAP Diversity Plus: CASM3C Assay (AID 2283050); conditions: primary human coronary artery smooth muscle cells;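 also: total protein by SRB staining as cytotoxicity measure in parallel cultures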
[19] = read-out: Thrombomodulin, THBD (gene 7056); test: BSK_CASM3C_Thrombomodulin: BioMAP Diversity Plus: CASM3C Assay for Thrombomodulin Biomarker Activity (AID 2283051); conditions: primary human coronary artery smooth muscle cells; actives raise or lower the signal;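 also: thrombomodulin protein level measured by ELISA 24 h after dosing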
[20] = read-out: Vascular cell adhesion molecule 1 (VCAM1), VCAM1 (gene 7412); test: BSK_4H_VCAM1: BioMAP Diversity Plus: 4H Assay for Vascular cell adhesion molecule 1 (VCAM1) Biomarker Activity (AID 2283033); conditions: primary human endothelial cells (HUVEC); actives raise or lower the signal
Outline: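 Primary human umbilical vein endothelial cells were exposed to chemicals for 24 h, after which VCAM-1 was quantified by ELISA. Responses were fitted bidirectionally against DMSO as negative control and activity baseline.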

Measured: AC50

CN(C)CCCN(C)CCCN(C)C
inactive: [1] | [2] | [3] | [4] | [5] | [6] | [7] | [8] | [9] | [10] | [11] | [12] | [13] | [14] | [15] | [16] | [17] | [18] | [19]

COC(=O)[C@H]1[C@H]2C[C@@H]3c4[nH]c5cc(OC)ccc5c4CCN3C[C@H]2C[C@@H](OC(=O)c2cc(OC)c(OC)c(OC)c2)[C@@H]1OC
active: [20] 8.36 µM | [13] 8.87 µM | [15] 21.3 µM | [19] 16.9 µM
inactive: [1] | [3] | [7] | [8] | [9] | [10] | [11] | [12] | [14] | [16] | [17] | [18]

NC1CCCCC1
inactive: [1] | [2] | [3] | [4] | [6] | [7] | [8] | [9] | [10] | [11] | [12] | [13] | [14] | [15] | [16] | [17] | [18] | [19]

CC(=O)OCC(COC(C)=O)OC(C)=O
inactive: [1] | [2] | [3] | [4] | [6] | [7] | [8] | [9] | [10] | [11] | [12] | [13] | [14] | [15] | [16] | [17] | [18] | [19]

CO[C@@H]1COCC[C@@H]1N[C@@H]1CC[C@@](C(=O)N2CCc3ncc(C(F)(F)F)cc3C2)(C(C)C)C1
inactive: [1] | [2] | [3] | [4] | [6] | [7] | [8] | [9] | [10] | [11] | [12] | [13] | [14] | [15] | [16] | [17] | [18] | [19]

O=Cc1ccccc1C=O
inactive: [1] | [2] | [3] | [4] | [5] | [6] | [7] | [9] | [10] | [11] | [12] | [13] | [14] | [15] | [16] | [17] | [18] | [19]

Cc1c(C)c2c(c(C)c1O)CCC(C)(COc1ccc(CC3SC(=O)NC3=O)cc1)O2 (centres undefined)
inactive: [8] | [10] | [11] | [12] | [13] | [14] | [16] | [17] | [18]
active: [1] 15.2 µM | [2] 14.2 µM | [3] 31.8 µM | [4] 26.2 µM | [5] 14.7 µM | [6] 15.3 µM | [7] 29.6 µM | [9] 9.19 µM | [15] 6.88 µM | [19] 5.08 µM

O=C1c2c(O)cccc2Cc2cccc(O)c21
inactive: [1] | [2] | [3] | [4] | [6] | [7] | [8] | [9] | [10] | [11] | [12] | [13] | [14] | [16] | [17] | [18] | [19]
active: [15] 9.85 µM
